Source: the supplement of paper PMC6555819

What was measured:
Test in all cases: PBM binding z-score (relative to random genomic background probes); higher = stronger binding; sequences stand for … in GC…GCGATTGACAGCGTAGAATGAAGG
[1] = test system: FXR:RXRa (NR concentration 270 nM, RXRa partner concentration 90 nM)
Summary of the method: (§1)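 Probes were double-stranded and carried 34-nt variable regions with direct-repeat seeds, single-nucleotide variants, half-site ablations and random human genomic background sequences, printed on custom Agilent 4×180K protein-binding microarrays. Arrays were incubated 1 h with ligand-free nuclear receptor dimers in PBS pH 7.4, 2% milk, 0.02% Triton X-100, 1 mM DTT, 0.2 mg/mL BSA and 0.4 mg/ml salmon testes DNA. Antibodies against each partner (one per run) detected binding, and scanned fluorescence was regression-normalized. Binding z-scores use the random background probes as reference.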

[2] = test system: LXRa:RXRa (NR concentration 270 nM, RXRa partner concentration 90 nM)
Summary of the method: as §1

[3] = test system: LXRa homodimer (NR concentration 270 nM)
Summary of the method: as §1

[4] = test system: LXRb:RXRa (NR concentration 270 nM, RXRa partner concentration 90 nM)
Summary of the method: as §1

[5] = test system: LXRb homodimer (NR concentration 270 nM)
Summary of the method: as §1

[6] = test system: PPARa:RXRa (NR concentration 270 nM, RXRa partner concentration 90 nM)
Summary of the method: as §1

[7] = test system: PPARg:RXRa (NR concentration 180 nM, RXRa partner concentration 90 nM)
Summary of the method: as §1

[8] = test system: PPARg:RXRa 270nM:90nM, anti-RXR (NR concentration 270 nM, RXRa partner concentration 90 nM)
Summary of the method: as §1

[9] = test system: PPARg:RXRa 30nM:10nM, anti-RXR (NR concentration 30 nM, RXRa partner concentration 10 nM)
Summary of the method: as §1

[10] = test system: PPARg:RXRa 90nM:30nM, anti-RXR (NR concentration 90 nM, RXRa partner concentration 30 nM)
Summary of the method: as §1

[11] = test system: PPARg:RXRa DBDmut IVT, anti-RXR (DBD mutation: RXRa K156A/R161A, NR concentration 270 nM, RXRa partner concentration 90 nM)
Summary of the method: as §1

[12] = test system: PPARg:RXRa IVT, anti-PPARg (NR concentration 270 nM, RXRa partner concentration 90 nM)
Summary of the method: as §1

[13] = test system: PPARg DBDmut:RXRa IVT, anti-PPARg (DBD mutation: PPARg1 K132A/R137A, NR concentration 270 nM, RXRa partner concentration 90 nM)
Summary of the method: as §1

[14] = test system: PPARg DBDmut IVT, anti-PPARg (DBD mutation: PPARg1 K132A/R137A, NR concentration 270 nM)
Summary of the method: as §1

[15] = test system: PPARg homodimer (NR concentration 180 nM)
Summary of the method: as §1

[16] = test system: PXR:RXRa (NR concentration 270 nM, RXRa partner concentration 90 nM)
Summary of the method: as §1

[17] = test system: PXR homodimer (NR concentration 270 nM)
Summary of the method: as §1

[18] = test system: RARa:RXR (NR concentration 270 nM, RXRa partner concentration 90 nM)
Summary of the method: as §1

[19] = test system: RARa homodimer (NR concentration 270 nM)
Summary of the method: as §1

[20] = test system: RARb:RXRa (NR concentration 270 nM, RXRa partner concentration 90 nM)
Summary of the method: as §1

Row | Sequence | PBM binding z-score [1] | PBM binding z-score [2] | PBM binding z-score [3] | PBM binding z-score [4] | PBM binding z-score [5] | PBM binding z-score [6] | PBM binding z-score [7] | PBM binding z-score [8] | PBM binding z-score [9] | PBM binding z-score [10] | PBM binding z-score [11] | PBM binding z-score [12] | PBM binding z-score [13] | PBM binding z-score [14] | PBM binding z-score [15] | PBM binding z-score [16] | PBM binding z-score [17] | PBM binding z-score [18] | PBM binding z-score [19] | PBM binding z-score [20]
1 | TAGCCTAGGTCAGATCGGGCCGGTATACGCTATA | 1.49 | 0.768 | -0.645 | 0.506 | -0.232 | 1.27 | 0.615 | 0.655 | -0.199 | 0.0642 | 0.592 | 1.34 | -0.27 | -0.214 | 0.114 | 0.345 | -0.722 | 0.515 | -0.746 | 2.98
2 | CCTACTGGCCCACGAAAGGTCATTGATTCAGTGA | 3.58 | 4.35 | 5.66 | 4.39 | 0.684 | 4.2 | 0.749 | 2.36 | 0.593 | 1.47 | -0.126 | 0.861 | -0.814 | -1.14 | 3 | 5.2 | 1.92 | 5.64 | 2.79 | 3.94
3 | TCTTCTAGGTCAACGATGGTCAGCTAATCTGCTA | 4 | 3.57 | 0.955 | 2.54 | 2.65 | 4.34 | 6.09 | 5.82 | 5.08 | 5.64 | 7.21 | 7.26 | 2.6 | 3.07 | 2.69 | 2.23 | 0.345 | 2.8 | 1.21 | 4.31
4 | ACTTACGGGGCAACGAGGTTATAGCACGCGTATA | 0.934 | 0.688 | -0.335 | 1.73 | 0.511 | 2.21 | 1.64 | 1.26 | 0.448 | 1.2 | 2.66 | 2.16 | 0.904 | 0.257 | 0.811 | 1.62 | 0.644 | 1.73 | 0.365 | 1.63
5 | CCGACTGGGGCATAAGGTTACCATTAGCCAGCCC | 0.294 | 0.416 | -0.399 | 0.617 | -1.38 | 1.85 | 2.02 | 3.12 | 0.689 | 2.57 | 3.03 | 3.04 | -1.02 | -1.9 | 0.694 | 0.105 | -0.286 | 1.35 | -0.407 | 1.61
6 | TGCATGAGGTTATAAGATCAGGGAACGTTGCAAA | 1.67 | 1.59 | -0.113 | 0.956 | 0.14 | 2.37 | 0.778 | 1.2 | 0.448 | 0.789 | -0.354 | 0.643 | 0.656 | 0.178 | 0.466 | 0.667 | -0.0693 | 1.48 | 0.252 | 1.4
7 | ATCTCTAGGTAACCAAGTTCATTGAATGCCGAAC | 0.729 | 2.12 | 2.71 | 1.66 | 1.1 | 2.14 | 1.04 | 1.24 | 0.578 | 0.937 | 3.59 | 3.08 | 1.78 | 1.57 | 1.37 | 3.97 | 7.05 | 1.72 | 1.19 | 1.75
8 | TATACAGGGTCAAAGGCCAGAGTCCGAATGTCGA | 6.58 | 6.06 | 2.35 | 4.71 | 2.55 | 5.85 | 7.34 | 7.02 | 4.84 | 6.68 | 2.36 | 4.8 | 1.49 | 0.522 | 2.08 | 4.27 | 0.713 | 5.31 | 0.835 | 4.31
9 | CCTCGGAGGACAACAGGAGGTCAGAGTTGCCAGA | 1.11 | 2.05 | 2.59 | 1.57 | -0.486 | 2.02 | 0.634 | 0.674 | -0.404 | 0.264 | -0.0815 | 0.313 | -0.9 | -1.99 | 2.15 | 2.36 | 1.11 | 2.64 | 0.759 | 2.83
10 | TAGCCTAGGTCATTCAGGGGCCAGTATCGAAAGC | 4.39 | 3.78 | 0.945 | 3.2 | 1.1 | 3.76 | 1.95 | 2.11 | 0.0848 | 0.958 | 1.77 | 2.83 | 0.988 | -0.403 | 1.28 | 2.47 | 0.344 | 3.36 | -0.599 | 3.67
11 | AACACAGGGTCACTAGGCCAGAGTAGGTACGAAT | 6.27 | 4.48 | 0.354 | 3.63 | 0.661 | 5.75 | 7.72 | 6.51 | 2.84 | 5.42 | 3.35 | 5.16 | 3.43 | 0.694 | 5.13 | 3.16 | 0.347 | 4.14 | 0.685 | 4.19
12 | TTACCAGGGTGAAAGGTCGTTGATGCACGCCTTG | 3.76 | 3.21 | 0.701 | 3.12 | -0.0752 | 5.36 | 8.62 | 7.7 | 6.89 | 9.22 | 2.27 | 4.77 | 0.849 | 0.523 | 3.33 | 4.25 | 0.522 | 5.93 | 0.262 | 2.59
13 | GATACAGGGTCAGCAAGAGGCCAGAGTATGGAAA | 4.96 | 3.07 | -0.295 | 2.49 | -0.626 | 4.8 | 3.55 | 3.6 | 1.29 | 2.37 | 0.915 | 2.6 | -0.173 | -0.37 | 1.98 | 3.23 | 0.0143 | 4.07 | 0.301 | 4.18
14 | CCTCCTGGGCCAAAGGTCATTGATTCCAATGCTC | 4.65 | 5.11 | 3.68 | 4.79 | 0.666 | 5.6 | 9.24 | 8.76 | 10.1 | 10.1 | 1.03 | 4.67 | -0.712 | -0.452 | 3.43 | 5.26 | 1.79 | 5.99 | 0.948 | 4.3
